In all, about 210,000 compounds went through this assay and about 1,300 (0.62%) were called active. The entries come from a sample that favours actives as a whole. A number with no mark means an inactive call.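 The calls were made as follows: active = inhibition of 40% or more; inactive = the rest.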

These results are taken from PubChem BioAssay AID873 (PCMD, 2007).

For this assay, the target named is Kallikrein-5 (Homo sapiens) (UniProt Q9Y337). In words: human KLK5 protease inhibitors, primary screen, biochemical, 1536-well (AID 873).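 Also: 0% = enzyme controls without compound and 100% = no-enzyme blanks.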 Conditions: recombinant hK5, fluorogenic AMC substrate cleavage; at 5 µM; hits give high values.
Chain of Kallikrein-5 (Homo sapiens) (Q9Y337 67-293 limits assumed): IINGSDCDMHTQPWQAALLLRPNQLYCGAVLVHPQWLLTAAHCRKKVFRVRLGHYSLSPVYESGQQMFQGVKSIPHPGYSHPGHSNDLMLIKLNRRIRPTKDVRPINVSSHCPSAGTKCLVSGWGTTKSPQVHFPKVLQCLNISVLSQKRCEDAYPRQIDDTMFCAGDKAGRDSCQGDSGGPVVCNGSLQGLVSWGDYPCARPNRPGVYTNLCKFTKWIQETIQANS
`C=CCN(C(=O)Nc1ccc2c(c1)nc(C)n2C)c1ccccc1`: the inhibition is 41% (active).
The figure for `COC(=O)C1=C(C)NC(=O)NC1/C=C/c1ccccc1` (stereo not given) is -24.4%; for `O=C(O)c1ccc(NC(=O)C2CCCCC2)cc1` it is -4.28%; for `O=C(CSc1ccccc1)Nc1ccc(NC(=O)c2ccco2)cc1` it is -26.9%.
Then `COc1ccccc1C1CCN(c2ccc([N+](=O)[O-])cn2)CC1`, with 0.29%; and `Cc1cccc(NC(=S)Nc2ccc(Br)cc2)c1`, with 3.76%; and `COn1c(-c2ccc(Cl)cc2Cl)nc2ncccc21`, with -1.75%.
Then `Cc1cc(=O)oc(C)c1C(=O)N1CCCCC1`, with -21.2%; and `COc1ccc(CCNC2=CC(=O)CC(C)(C)C2)cc1`, with 0.99%; and `Cc1ccnc(N2CCCC(C(=O)Nc3cc(F)ccc3C)C2)n1` (stereo not given), with -31.1%.
Take `O=c1c(/C=N/O)coc2ccc(Cl)cc12`: the inhibition was 3.19%.
Then `Cc1onc(NC(=O)c2ccc([N+](=O)[O-])o2)c1Br`, with 47.1% (active); and `O=C(O)C1CCCCC1C(=O)Nc1ccc(Cl)cc1` (stereo not given), with 2.31%.
Then `Cc1c(C(=O)N/N=C/c2ccccc2)[nH]c2c([N+](=O)[O-])cccc12`, with 7.11%; and `CCN(CC)c1ccc(/C=N/NC(=O)c2cnccn2)c(O)c1`, with -3.69%.
Then `COc1cccc(NC(=O)CS(=O)(=O)c2cn(CC(=O)N3CCOCC3)c3ccccc23)c1`, with -2.04%.
As to `CCN1C(=O)/C(=c2\s/c(=C3\Sc4ccccc4N3C)c(=O)n2C)N(C)C1=S`, the inhibition is 2.3%.
Regarding `O=C(Nc1n[nH]c(C(F)(F)F)n1)c1cccs1`, the inhibition is 40.9% (active).
Then `Cn1nccc1NS(=O)(=O)c1ccc(F)cc1`, with 8.38%; and `CCC(=O)Nc1ccc(C(=O)Nc2cccc(OC)c2)cc1`, with -2.36%.
The figure for `O=C(CN1CCN(C/C=C/c2ccccc2)CC1)Nc1ccc(F)cc1F` is 0.73%; for `CCOC(=O)/C(C#N)=C/c1cn(CCC(=O)O)nc1-c1ccc(Br)cc1` it is 0.91%.
The figure for `COc1ccc2oc(C)c(NC(C)=O)c2c1` is -13.5%; for `CCc1cc(CNC(=O)CC2C(=O)NCCN2Cc2ccccc2C(F)(F)F)on1` (stereo not given) it is -3.44%.
In the case of `O=C(CSc1nc2c(cnn2-c2ccc(F)cc2)c(=O)[nH]1)N1CCCCCC1`, the inhibition was 68.2% (active).
Then `COCCNC(=O)Cn1cc(C(=O)c2cccs2)c2ccccc21`, with -5.68%.
With `CCN1CCN(c2nc(Nc3cccc(F)c3)nc(N)c2[N+](=O)[O-])CC1`, the inhibition is 1.83%.
As to `O=C(Nc1ccc(Oc2ccccc2)cc1)c1ccco1`, the inhibition was 69.2% (active).
The figure for `CCS(=O)(=O)c1cc([N+](=O)[O-])c(Sc2ccccc2N)s1` is 3.91%; for `COC(=O)c1ccc(CN2CCC(CO)(Cc3ccc(OC)cc3)CC2)cc1` it is -3.09%.
